Reference: PubChem BioAssay (NCI)
Compounds without any hit were thinned out: in the full panel of roughly 83,000, 20% have a hit.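 Single-dose data. Exposure time 48 hours. Values below 10 considered active.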 Unmarked numbers belong to inactive results. Calls of active or inactive are those of the source.

System: HL-60(TB) leukemia
Test: NCI-60 one-dose screen, 48 h (100 = growth as untreated, 0 = no growth, -100 = all killed)
Settings: 10 µM unless noted

SMILES | growth
CN(C)CCN1C(=O)c2cccc3c(-c4ccc5ncn(C6CCCCC6)c5c4)ccc(c23)C1=O | 13.8%
CNC(=O)CCN1CCN(CC/C=C2\c3ccccc3Sc3ccc(Cl)cc32)CC1 | 50.2%
CC/C=C\C[C@H](O)C/C=C1/C(=O)C=C[C@@H]1C/C=C\CCCC(=O)NC | -27.2% (active)
CC(CCc1ccccc1)NC(=O)c1n[nH]c(=O)c2ccccc12 (configuration not stated) | 88.3%
COc1cccc(-c2nc3sccn3c2-c2ccnc(NCCNC(=O)Nc3cccc(C(F)(F)F)c3)n2)c1 | 62.8%
Cc1ccc(C2(C)NC(=O)N(CC(=O)Nc3cccc(C)c3)C2=O)cc1 (configuration not stated) | 103%
CCN(Cc1cccc(S(=O)(=O)[O-])c1)c1ccc(C(=C2C=CC(=[N+](CC)Cc3cccc(S(=O)(=O)O)c3)C=C2)c2ccccc2S(=O)(=O)O)cc1 | 104%
COc1cc(/C=C2\CN(C)C/C(=C\c3cc(CN4CCCC4)c(O)c(OC)c3)C2=O)cc(CN2CCCC2)c1O | 43.3%
NC(=O)NC(=O)c1ccc(Cl)cc1 | 95%
C=C(C)[C@@H]1CC[C@]2(C(=O)OC)CC[C@]3(C)[C@H](CC[C@@H]4[C@@](C)(CC/C(N)=N/O)[C@H](C(=C)C)CC[C@]43C)[C@@H]12 | 92.2%
Nc1ccccc1-c1cc2c(c3c1[nH]c1ccccc13)CCCCC2 | 91.6%
C=C(C)[C@@H]1CC[C@]2(C)[C@H](CC=C3[C@@H]4CC(C)(C)CC[C@]4(C=O)CC[C@]32C)[C@@]1(C)CCCN | -3.43% (active)
